A selection: hits, their analogues and other compounds. The true share with any hit is near 4.8%.
hgDAF-12 ag: activates the H. glycines DAF-12 receptor ligand-binding domain; HEK293 GAL4-hgDAF12 UAS-luciferase reporter, agonist luminescence; normalized to butyrate control; activation, % at 6.8 µM; 1.8% of 370,000 active; AID 687014;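 active means activation above a cutoff set at the mean of all screened compounds plus 3 SD, cut at about 10% in these data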
Rev-erbA mod: modulates human Rev-erb alpha binding to DNA | P20393 | Rev-erbα–FITC-DNA binding, fluorescence polarization, 90 min | activity, % at 10 µM | 0.79% of 370,000 active | AID 1259318;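 active means activity above about 14%, limit read from the data; passing the limit was not always enough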
DAX1 inh-1: inhibitors of human orphan nuclear receptor DAX1 (NR0B1); HEK293 Gal4-DAX1 luciferase reporter, luminescence; inhibition, % at 6.75 µM; 0.99% of 340,000 active; AID 504766;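 active means inhibition above the mean over all tested compounds plus 3 SD, cut at about 4.2% in these data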;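 further: inhibition shows as a rise in luminescence from relieved DAX1 repression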
Target sequence (P51843 207-470 limits assumed): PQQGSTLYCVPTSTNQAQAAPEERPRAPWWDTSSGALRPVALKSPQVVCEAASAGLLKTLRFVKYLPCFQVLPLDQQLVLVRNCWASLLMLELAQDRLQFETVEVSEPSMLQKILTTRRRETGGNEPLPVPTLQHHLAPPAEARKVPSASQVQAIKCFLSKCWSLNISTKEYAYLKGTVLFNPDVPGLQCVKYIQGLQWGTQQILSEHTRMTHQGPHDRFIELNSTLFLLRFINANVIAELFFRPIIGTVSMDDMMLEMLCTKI
hcDAF12 agonist: activators of H. contortus DAF-12 nuclear receptor | HEK293 hcDAF-12 lit1-tk-luc reporter, luminescence; 0% DMSO, 100% Δ7-dafachronic acid | activation, % at 6.8 µM | 1.4% of 370,000 active;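 active means activation above the mean of all tested compounds plus 3 SD, cut at about 5.5% in these data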
DAX1 inh-2: inhibitors of DAX1 repression of SF-1 activated StAR promoter. inhibition, % at 6.8 µM. HEK293T StAR-luciferase reporter, SF-1/DAX-1 repression relief. 1.1% of 370,000 active. AID 652010;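 active means inhibition above the mean over all tested compounds plus 3 SD, cut at about 3.6% in these data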;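 further: higher inhibition means more luminescence from relief of DAX-1 repression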
ssDAF12 agonist: activates DAF-12 receptor from parasite S. stercoralis; 1% of 370,000 active; HEK293 ssDAF-12/GRIP1 lit1-tk-luc reporter, luminescence; % of 3 µM dafachronic acid response; activation, % at 6.8 µM;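 active means activation above the mean over all tested compounds plus 3 SD, cut at about 0.9% in these data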
NR1D1 mod conf: Rev-erb alpha (human) modulation, hit confirmation; shares compounds with Rev-erbA mod; Rev-erb alpha FITC-DNA binding, fluorescence polarization, 90 min; activation, % at 25 µM; 61% of 3,000 active; AID 1259319;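 active means activation at or above a set limit, or at least 3 SD above the negative control mean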
RORg DNA counter: RORgamma DNA-binding activity, dose-response counter-screen; 8% of 910 active; purified RORgamma protein-FITC-DNA binding, fluorescence polarization; IC50, µM; AID 1259320; shares compounds with Rev-erbA mod;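 active means Compounds whose fitted half-maximal concentration for disrupting protein-DNA binding is below 10 micromolar; the record names Rev-erb in its text, so the target is in doubt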
Each line names hits and unclear results; the compound was inactive in the other large screens (follow-up assays come after a bar, where shown).

c1csc(-c2csc(-c3cccs3)n2)c1	none
Nc1ccc(C2=Nc3cccc4cccc(c34)N2)cc1	none
O=C(Cn1c(=S)[nH]c2ccccc2c1=O)NCCc1ccccc1	Rev-erbA mod 31 | NR1D1 mod conf 31 | RORg DNA counter inactive
N#C/C(C(=O)Oc1ccccc1)=C1/Nc2ccccc2-c2ccccc21	Rev-erbA mod 44.3 | NR1D1 mod conf 31.0
Cc1cccc(Nc2nn3c(=O)c4ccccc4nc3s2)c1	Rev-erbA mod 298.7 | NR1D1 mod conf 289.5 | RORg DNA counter inactive
Cc1ccc2nc(NC(=O)c3ccc(OCC4CCCO4)cc3)sc2c1 (stereo not drawn)	Rev-erbA mod 31 | NR1D1 mod conf inactive
Cc1ccccc1N1CCN(S(=O)(=O)c2ccc3c(c2)n(C)c(=O)c(=O)n3C)CC1	none (no result: DAX1 inh-1)
COC(=O)c1c(NC2=NS(=O)(=O)c3ccccc32)sc2c1CCC(C(C)(C)C)C2 (stereo not drawn)	Rev-erbA mod 30 | NR1D1 mod conf 19
COC(=O)c1ccccc1NC(=O)COc1ccccc1[N+](=O)[O-]	none
O=C(CCc1nc2ccccc2s1)NCc1ccccc1F	none
CCCCCc1ccc(OCCCC[n+]2ccc(C)cc2)c(CCCCC)c1	Rev-erbA mod 21 | NR1D1 mod conf 25
COc1ccc2c(COC(=O)c3n[nH]c4ccccc34)cc(=O)oc2c1	Rev-erbA mod 59 | NR1D1 mod conf 34 | RORg DNA counter inactive
C[C@H](O)[C@@H]1CN2CCc3ccc(N4CCOCC4)cc3[C@@H]2C[C@@H]1N(C)C(=O)c1cccc(Cl)c1	none (no result: DAX1 inh-1)
O=C(OC12CCCN(C1)/C(=C/c1cccc(Cl)c1)C2)C1CCCCC1 (stereo not drawn)	none (no result: DAX1 inh-1)
Cc1nc(SCn2nnc3ccccc3c2=O)nc(C)c1C	none
Cc1nc2ccc(NC(=O)c3ccc(F)cc3F)cc2c(=O)[nH]1	none (no result: DAX1 inh-1)
CCOc1ccc2nc(N/C(N)=N/C(=S)Nc3cccc(OC)c3)nc(C)c2c1	Rev-erbA mod 32 | NR1D1 mod conf inactive
COC(=O)[C@]1(Cc2ccccc2)N[C@H](c2ccc(-c3cc(C(C)=O)cs3)cc2)[C@@H]2C(=O)N(C)C(=O)[C@@H]21	Rev-erbA mod 23 | NR1D1 mod conf inactive
CCOC(=O)CSc1nc2cc3c(cc2cc1C)OCO3	none
c1ccc(-c2nc3nonc3c3nc4ccccc4n23)cc1	none
CCCC(=O)Nc1ccc(-c2nc3cc(C)c(C)cc3o2)c(O)c1	Rev-erbA mod 17 | NR1D1 mod conf inactive
CCN(CC)C(=O)CSc1nc(N)c(C#N)c(-c2cccs2)c1C#N	Rev-erbA mod 32.8 | NR1D1 mod conf 32.9 | RORg DNA counter inactive
COc1ccc(C(C(=O)N(C)C2CCCC2)N(Cc2ccc(F)cc2)C(=O)c2ccc3ccccc3c2)cc1OC (stereo not drawn)	none (no result: DAX1 inh-1)
CCn1c2ccccc2c2cc(NC(=O)COC(=O)c3cccc(F)c3)ccc21	none (no result: DAX1 inh-1)
NC(=O)c1ccc[n+]([C@@H]2O[C@H](COP(=O)([O-])OP(=O)(O)OC[C@H]3O[C@@H](n4cnc5c(N)ncnc54)[C@H](O)[C@@H]3O)[C@@H](O)[C@H]2O)c1	none (no result: hgDAF-12 ag, DAX1 inh-1, hcDAF12 agonist, DAX1 inh-2, ssDAF12 agonist)
COc1ccc(OC)c(S(=O)(=O)N2CCCCC2C(=O)N2CCCN(C)CC2)c1 (stereo not drawn)	none (no result: DAX1 inh-1)
COc1ccc2cc(C#N)c(Nc3cccc(F)c3)nc2c1	Rev-erbA mod 55 | NR1D1 mod conf 42 | RORg DNA counter inactive
CCc1ccccc1NC(=O)c1nnn(CC(=O)Nc2cccc(C)c2C)c1N	Rev-erbA mod 34.9 | NR1D1 mod conf 42.2
COCCC(=O)N1CCC(Oc2ccc(C(=O)NCCn3cccn3)cc2)CC1	none
CN1CCN(c2ccccc2NC(=O)c2ccc(Br)o2)CC1	none
COc1ccc(-c2nnc3ccc(SCC(=O)Nc4nc5ccc(C)cc5s4)nn23)cc1OC	Rev-erbA mod 25.1 | NR1D1 mod conf 25.9
Cc1cccc(NC(=O)CN(C)C(=O)c2ccc(N3CCCCCC3)c([N+](=O)[O-])c2)c1C	Rev-erbA mod 17.2 | NR1D1 mod conf inactive
O=C(COC(=O)COc1ccccc1[N+](=O)[O-])Nc1ccccc1Br	none
CCOc1ccc(/C(CC)=N/NC(=O)C2(C)CC2(Br)Br)cc1 (stereo not drawn)	Rev-erbA mod 31 | NR1D1 mod conf 46 | RORg DNA counter inactive
CCCCCCCCN1C(=O)[C@@H](CC(=O)NCCC(C)C)C[C@@]2(C(=O)OC)C1=C[C@H](COCc1ccccc1)O[C@@H]2C	none (no result: DAX1 inh-1)
O=C(NCc1cccs1)C1CCN(S(=O)(=O)c2ccc([N+](=O)[O-])cc2)CC1	none (no result: DAX1 inh-1)
CN(/N=C/c1cccnc1)C1=NS(=O)(=O)c2ccccc21	none
COc1ccc(-c2csc(NC(=O)c3ccc(N4C(=O)CCC4=O)cc3)n2)cc1	Rev-erbA mod 27 | NR1D1 mod conf inactive
CCCN1CNc2c(c(=O)[nH]c(=S)n2CCc2c(Cl)cccc2Cl)C1	none (no result: DAX1 inh-1, DAX1 inh-2)
Cc1sc(=NC(=O)c2ccco2)n(C)c1-c1ccc(F)cc1	none
O=C(CSC(=S)N1CCCCC1)c1ccccc1	none
COc1ccc(CNC(=O)C2CC(C)=C(C)CC2C(=O)O)cc1 (stereo not drawn)	none
O=[N+]([O-])c1cccc(/C(=N/N=C/c2ccccc2Br)C23CN4CN(CN(C4)C2)C3)c1	none
O=C(OCc1cn(Cc2ccc(C(F)(F)F)cc2)nn1)N1CCCC1	none (no result: DAX1 inh-1)
COC(=O)c1ccc(C(=O)OC)c(NC(=O)N2c3ccccc3Sc3ccccc32)c1	Rev-erbA mod 26.2 | NR1D1 mod conf 47.5 | RORg DNA counter inactive
CC(=O)Nc1ccc(N2C(=O)c3cccc4c(O)ccc(c34)C2=O)cc1	Rev-erbA mod 28.6 | NR1D1 mod conf 39.6 | RORg DNA counter 1.25
O=C(Nc1ccc2c(c1)C(=O)N(c1ccccc1)C2=O)c1cccs1	Rev-erbA mod 20 | NR1D1 mod conf inactive
CC(C)C[C@@H]1COc2cc(N3CCOCC3)ccc2S(=O)(=O)N1	none (no result: DAX1 inh-1)
CCc1ccc(Nc2n[n+](-c3ccccc3)c(-c3ccc(OCc4ccccc4)cc3)s2)cc1	Rev-erbA mod 16.3 | NR1D1 mod conf inactive
CCc1ccc2[nH]c3nc(C)cc(C)c3c(=O)c2c1	Rev-erbA mod 29.7 | NR1D1 mod conf 24.9
O=C1c2cccc3cccc(c23)C(=O)N1OS(=O)(=O)c1ccccc1	Rev-erbA mod 59 | NR1D1 mod conf inactive
CC[n+]1ccccc1/C=C1\Sc2ccc(C)cc2N1C	none
COc1ccc(C=Cc2ccc3ccccc3n2)c(OC)c1	Rev-erbA mod 20.1 | NR1D1 mod conf inactive

Screens deposited in PubChem BioAssay by several laboratories.
